Compound activity (PubChem BioAssay)
Lmaj promast: reduces viability of Leishmania major promastigotes; resazurin fluorescence viability; inhibition, % at 10 µM; 200,000 compounds, 9% hits; in the data active = inhibition above about 50%;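 also: promastigotes grown with compound for 44 hours at 28 °C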
Ins promoter up: MIN6 insulin promoter up-regulation; MIN6 insulin promoter-GFP reporter, high-content imaging; active compounds read high; z-score at 5 µM; 190,000 compounds, 0.3% hits; AID 1625;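 active = z-score above 3 at 5 µM with at least 500 cells counted in the well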
Autophagy mod: autophagy modulation, high-content screen. AID 463193. 190,000 compounds, 0.98% hits. MEF GFP-LC3 puncta imaging; test concentration mostly 10 µM. calls only at 10 µM (by protocol);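 active = percentage of spot-positive cells more than 3 SD above its plate mean, without a fluorescence outlier flag or 80% toxicity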
PTEN del growth: suppresses growth of cells with PTEN deletion | 140,000 compounds, 1.2% hits | HCT116 PTEN-null viability, CellTiter-Glo, 60 h; active compounds read low | viability, % at 10 µM;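 active = viability at or below a set limit, 4 SD under the median of all tested compounds, cut at about 3.7% in these data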;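 also: PTEN knockout HCT116 line with beta catenin targeted HCT116 as companion control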
Insulin prom inh: TRM-6 insulin promoter activity inhibition. inhibition, % at 2 µM. 130,000 compounds, 0.9% hits. TRM-6 cells (human fetal islet line), insulin promoter-eGFP reporter, imaging; reporter expression induced with tamoxifen. AID 1273;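 active = inhibition above the mean plus 3 SD, with well images judged a real hit on visual review, cut at about 60% in these data, passing the limit was not always enough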
HCT116 bCat-KO: beta-catenin-lacking colon tumor cell growth suppression | HCT116 beta-catenin knockout viability, CellTiter-Glo, 60 h; active compounds read low | viability, % at 10 µM | 140,000 compounds, 1.5% hits;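 active = viability at or under a set limit, the compound median less 4 SD, cut at about 6% in these data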
Large screens that a line does not name were inactive. The list is not random: actives were taken first. Their share in the collection is about 9.6%.

Cc1ccc(S(=O)(=O)N(CC(=O)N=Nc2c(O)[nH]c3ccccc23)c2ccc(C)c(C)c2)cc1	Lmaj promast 96
CCSc1nnc(NC(=O)[C@@H](NC(=O)c2ccccc2)C(C)C)s1	Lmaj promast 50
COc1cc(/C=N\N=C2/SC(CC(=O)O)C(=O)N2c2ccc(O)cc2)ccc1O (centres undefined)	none
O=C(Oc1cccc(/C=N/Nc2nc(Nc3ccccc3)nc(N3CCOCC3)n2)c1)c1ccco1	Lmaj promast 65
COc1ccc(C2(O)CCN(Cc3nnnn3Cc3ccc(C)cc3)CC2)cc1	Autophagy mod active
CC(C)n1c(N2CCN(CC(=O)Nc3ccc4c(c3)OCCO4)CC2)nc2ccccc21	Lmaj promast 51 (no result: Insulin prom inh)
COc1nc(N)c(S(=O)(=O)c2ccccc2C)cc1C#N	none
Cc1ncc([N+](=O)[O-])n1Cc1cccc(F)c1	Lmaj promast 85 (no result: PTEN del growth, HCT116 bCat-KO)
Cc1cc(C)c(N(C(=O)CN2C(=O)c3ccccc3S2(=O)=O)C(C(=O)NCC2CCCO2)c2ccc(F)cc2)c(C)c1 (centres undefined)	Lmaj promast 69
Cn1c(=O)c2c(nc(CN3CCc4ccccc4C3)n2Cc2ccc(F)cc2)n(C)c1=O	none (no result: Ins promoter up, PTEN del growth, HCT116 bCat-KO)
Cc1nnc(SCc2cc(=O)[nH]c(Nc3nc(C)c4cc(C)c(C)cc4n3)n2)s1	none (no result: PTEN del growth, Insulin prom inh, HCT116 bCat-KO)
COc1cc(/C=N/Nc2ccc(F)cc2F)cc(OC)c1O	Lmaj promast 67.9
COc1ccc(N2CCN(Cc3nc4c(c(=O)[nH]c(=O)n4C)n3CCCc3ccccc3)CC2)cc1	none (no result: Ins promoter up)
COc1ccc2c(C)cc(SCC(=O)c3ccc4c(c3)OCO4)nc2c1	none
Cc1ccc(S(=O)(=O)n2c3ccc(Cl)cc3c3nc(C)sc32)cc1	Insulin prom inh 80.0
Cc1ccc(N2CC(O)=C(c3nc4ccccc4c(=O)[nH]3)C2=N)cc1C	Autophagy mod active (no result: PTEN del growth, HCT116 bCat-KO)
COc1ccc(/C=N/n2cc(-c3ccc(OC)cc3)nc2N)cc1	Lmaj promast 93
Cc1cc(C)c([N+](=O)[O-])cc1NC(=O)CCSc1ccccc1Cl	Lmaj promast 55.4
N#CC1=C(N)C(C#N)(C#N)C(c2ccc[nH]2)C2CCCC=C12 (centres undefined)	none
CC(=O)Nc1ccc(S(=O)(=O)N2CCN(c3cc(C)ccc3C)CC2)cc1	none (no result: Ins promoter up, Insulin prom inh)
Cc1nn(-c2ccc(F)cc2)c(Cl)c1/C=N/NC(=O)c1cccc(S(=O)(=O)N2CCCC2)c1	Lmaj promast 55
Cc1ccc(N=C2NC(=O)/C(=C/C=C/c3ccco3)S2)cc1	none (no result: Insulin prom inh)
Cc1cc(=O)oc2c(C(=O)/C=C/c3ccccc3)c(O)ccc12	Lmaj promast 52
Cc1ccc(N2CC(C(=O)Nc3nnc(C(C)C)s3)CC2=O)cc1 (centres undefined)	none
O=C1CSC(c2ccccc2[N+](=O)[O-])N1c1cccc(F)c1 (centres undefined)	none (no result: PTEN del growth, Insulin prom inh, HCT116 bCat-KO)
CNc1nnc(-c2ccc(OC)cc2)s1	none (no result: PTEN del growth, HCT116 bCat-KO)
Cn1c(C(=O)NC2CCCCC2)cc2sccc21	none (no result: Insulin prom inh)
CCN(CC)C(=O)C1CC(=O)OC1(C)C (centres undefined)	none
O=C(COc1ccccc1[N+](=O)[O-])N/N=C/C=C/c1ccco1	none (no result: Insulin prom inh)
O=[N+]([O-])c1ccc(S(=O)(=O)CC(CN2CCOCC2)N2CCOCC2)cc1 (centres undefined)	none (no result: PTEN del growth, HCT116 bCat-KO)
c1ccc(CN(Cc2cccs2)C(c2cccs2)c2nnnn2C2CCCC2)cc1 (centres undefined)	Lmaj promast 89
COC(=O)Cn1c2ccc(Cl)cc2c2nc(C)sc21	none (no result: Lmaj promast, Autophagy mod, PTEN del growth, Insulin prom inh, HCT116 bCat-KO)
O=C(COc1ccc(Cl)cc1Cl)Nc1ccc(CN2CCCCC2)cc1	none (no result: PTEN del growth, Insulin prom inh, HCT116 bCat-KO)
COc1cccc(C2SCC(=O)N2c2ccc(Cl)cc2)c1OC (centres undefined)	Lmaj promast 67
Cc1ccc(Cn2nnnc2CN2CCC(O)(c3cccnc3)CC2)cc1	Lmaj promast 53, Insulin prom inh 79 (no result: PTEN del growth, HCT116 bCat-KO)
COc1ccc(CCNS(=O)(=O)c2cccc(F)c2)cc1OC	none
COCCN(CCOC)c1ncnc2c1cnn2-c1ccc(Cl)cc1	none
COc1ccc(NC(=O)c2cn(CCC#N)nc2-c2cc3ccccc3o2)cc1	none (no result: PTEN del growth, Insulin prom inh, HCT116 bCat-KO)
Cc1nc2ccccc2n1S(=O)(=O)c1ccc(Br)cc1	Lmaj promast 70
Cc1ccc(NC(=O)c2cc(-c3ccccc3)nn2-c2ccccc2)c(Br)c1	Lmaj promast 69
CC1CCN(C2CC(=O)N(c3ccccc3)C2=O)CC1 (centres undefined)	none (no result: PTEN del growth, Insulin prom inh, HCT116 bCat-KO)
CN(C)c1ccc(CNC(=O)C2CCN(S(=O)(=O)c3ccc4c(c3)CCC(=O)N4)CC2)cc1	none (no result: Insulin prom inh)
COc1cccc(/C=N/NC(=O)c2cc3c(OC)cccc3[nH]2)c1O	Lmaj promast 95, PTEN del growth 2.6, HCT116 bCat-KO 6.0
Cc1cc(Cl)c(OCCCn2cncn2)c(Br)c1	none
C=CC[n+]1ccc(/C=C2\C=Cc3cc(C)ccc3N2CC)c2ccccc21	Lmaj promast 100.5 (no result: Ins promoter up, PTEN del growth, Insulin prom inh, HCT116 bCat-KO)
O=C(O)/C=C/c1cnc2ccccc2n1	none (no result: PTEN del growth, HCT116 bCat-KO)
COc1ccc2nc(Nc3nc(C)c(CCC(C)C)c(=O)[nH]3)nc(C)c2c1	Lmaj promast 99
CCC(Cc1ccccc1)NC(=O)C1CCN(S(=O)(=O)c2c(C)noc2C)CC1 (centres undefined)	Lmaj promast 92
O=C(/C(=C/O)N=Nc1ccc(Cl)cc1)c1ccncc1	Lmaj promast 99.7, PTEN del growth 0.8, HCT116 bCat-KO 0.6
CN1CC=C2C(C#N)=C(N)C(C#N)(C#N)[C@H](c3cccs3)[C@H]2C1	Autophagy mod active (no result: Ins promoter up)
CC(C)(C)CC(=O)NC(=S)NCCc1ccccc1	Lmaj promast 89.8
CCn1c(-c2cccn(Cc3ccccc3)c2=O)n[nH]c1=S	none (no result: PTEN del growth, HCT116 bCat-KO)
CSc1ccc(/C=C/c2ccc3cccc(O)c3n2)cc1	Lmaj promast 89.4 (no result: PTEN del growth, Insulin prom inh, HCT116 bCat-KO)
O=c1c(CN2CCN(c3ccccn3)CC2)coc2ccccc12	Lmaj promast 63
COc1ccc(N2CCc3c(C)nc4c(OC)cc(OC)cc4c32)c(OC)c1	Lmaj promast 101 (no result: Ins promoter up)
O=C(Cn1cnc2c(nnn2Cc2ccccc2)c1=O)NCC1CCCO1 (centres undefined)	none
O=C(CCN1C(=O)C2C3C=CC(C4CC34)C2C1=O)Oc1ccccc1 (centres undefined)	none (no result: PTEN del growth, Insulin prom inh, HCT116 bCat-KO)
C(=C\c1nc2ccccc2[nH]1)/c1ccccc1	Insulin prom inh 93 (no result: Ins promoter up)
COc1ccc(OC)c(Nc2nc(-c3sc(N)nc3C)cs2)c1	none (no result: Ins promoter up)
COc1cc(NC(=O)C2CCCCC2)c(OC)cc1NC(=O)CN1CCCCC1	none (no result: Insulin prom inh)
COc1ccc(-c2nnc3sc(-c4cccs4)nn23)cc1OC	none
COc1ccc(N2CCN(CCCNC(=O)CN3CCN(Cc4ccccc4C)C3=O)CC2)cc1	Autophagy mod active (no result: Insulin prom inh)
